Data published in PubChem BioAssay.
“And” between values parts separate entries of the source, which are not always exact repeats. Equal entries are not always repeated. The source made the active and inactive calls. Rule as the data show it, unless noted: active = inhibition above about 80%; inactive = the rest.

Assays:
[1] = viability loss with induced miR-34 in A549 – imaging, A549 dox-inducible miR-34, nuclei and caspase counts, primary screen (AID 1347080;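 active = compounds whose cell count with miR-34 switched on is under 0.7 times the count with it off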); conditions: A549 miR-34 inducible, Hoechst nuclei count, 48 h
[2] = MELAS cybrid and Rieske KO viability enhancers – cell-based, MELAS cybrids, Rieske KO mouse fibroblasts, CellTiter-Glo, primary screen (AID 1508586;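 active = mean z-score across replicates of 1.96 or higher in either the MELAS or the Rieske mutant cell line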;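 also: z relative to plate mean and SD of compound and empty wells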); conditions: low glucose
[3] = growth inhibition, single agent or in combination, cell-based, chromothripsis tumors, cisplatin or BGB combos (AID 1671449); conditions: LFS_MB_P medulloblastoma cells;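 also: cells exposed for 96 hours; 0% = vehicle DMSO and 100% = killing by high DMSO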
[4] = growth inhibition, single agent and combos, cell-based, chromothripsis tumors, cisplatin or BGB combos (AID 1671450); conditions: HDN33 neuroblastoma cells, stronger effect = higher value;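 also: cells exposed to compound for four days; 0% = vehicle DMSO and 100% = cell killing by high DMSO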
[5] = growth inhibition, single agents and combos, ICB984, cell-based, cisplatin or BGB combos, synergistic combos for chromothripsis tumors (AID 1671451; call rule not given here;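 also: cells exposed for 96 hours before readout; 0% = vehicle DMSO and 100% = killing by high DMSO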); conditions: ICB984 medulloblastoma cells, drug combinations, stronger effect = higher value
[6] = growth inhibition, single agents and combos, LFS_MB_1R, cell-based, cisplatin or BGB combos, synergistic combos for chromothripsis tumors (AID 1671452); conditions: LFS_MB_1R medulloblastoma cells, stronger effect = higher value;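 also: cells exposed for 96 hours before readout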
[7] = growth inhibition, single agents and combos, HTB85, cell-based, BGB or cisplatin IC20 combos, synergistic combos for chromothripsis tumors (AID 1671453); conditions: HTB85 osteosarcoma cells, drug combinations, stronger effect = higher value;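 also: cells exposed for 96 hours before readout; 0% = vehicle DMSO and 100% = high DMSO killing control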
[8] = growth inhibition, single agents and combos, CRL2098, cell-based, BGB or cisplatin IC20 combos, synergistic combos for chromothripsis tumors (AID 1671454); conditions: CRL2098 osteosarcoma cells, drug combinations, stronger effect = higher value;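 also: cells exposed for 96 h before readout; 0% = vehicle DMSO and 100% = killing by high DMSO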
[9] = growth inhibition, single agents and combos, HD-MB03, cell-based, BGB or cisplatin IC20 combos, synergistic combos for chromothripsis tumors (AID 1671455; in the data active = inhibition above about 83%;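 also: 0% = vehicle DMSO and 100% = high DMSO as cytotoxic control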); conditions: HD-MB03 medulloblastoma cells, stronger effect = higher value
[10] = growth inhibition, single agents and combos, UWB1.289, cell-based, BGB or cisplatin combos, synergistic combos for chromothripsis tumors (AID 1671456); conditions: UWB1.289 ovarian carcinoma cells, stronger effect = higher value;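 also: cells exposed to compound for four days; 0% = vehicle DMSO and 100% = killing by high DMSO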
[11] = growth inhibition, single agents and combos, LFS_MB_2R, cell-based, cisplatin combos, synergistic combos for chromothripsis tumors (AID 1671457); conditions: LFS_MB_2R medulloblastoma cells, stronger effect = higher value;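 also: cells exposed to compound for four days before readout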
[12] = growth inhibition, MDA-MB-436, cell-based, BGB or cisplatin combos, synergistic combos for chromothripsis tumors (AID 1671458; call rule not given here;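 also: cells exposed for 96 hours; 0% = vehicle DMSO and 100% = killing by high DMSO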); conditions: MDA-MB-436 breast carcinoma growth inhibition, drug combinations, stronger effect = higher value
[13] = UWB1.289_BRCA1 ovarian cancer growth, cell-based, BGB or cisplatin combinations (AID 1671459); conditions: UWB1.289 BRCA1 ovarian carcinoma, drug combinations, stronger effect = higher value
[14] = drug combination toxicity in non-malignant astrocytes – cell-based, BGB or cisplatin IC20 combos, cytotoxicity control for chromothriptic childhood tumor combination screen (AID 1671460); conditions: Human astrocytes, viability inhibition, drug combinations, at 0.5 µM, stronger effect = higher value;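 also: cells exposed to compounds for 96 hours before viability readout; 0% = vehicle and 100% = killing control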
[15] = BT084 cell growth, single and combined drugs, ICGC_MB145, cisplatin and BGB IC40 combos (AID 1671461); conditions: BT084 medulloblastoma cells, drug combinations, stronger effect = higher value;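 also: cells exposed to drugs for 96 hours; 0% = vehicle DMSO and 100% = high DMSO full killing control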
[16] = RCMB18 cell growth, single agent and combined, cisplatin and BGB IC40 combos (AID 1671462); conditions: RCMB18 medulloblastoma cells, stronger effect = higher value;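 also: cells exposed to compound for four days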
[17] = CRL1545 cell growth, single agent and combined, cisplatin and BGB IC20 combos (AID 1671464); conditions: CRL1545 osteosarcoma cells, stronger effect = higher value;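 also: cells exposed to compound for 96 hours before readout; 0% = vehicle DMSO and 100% = high DMSO killing control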
[18] = measured here: combination with BGB IC40, at 0.05 µM
[19] = measured here: with BGB IC20 combination, at 0.5 µM
[20] = measured here: with cisplatin IC20 combination, at 0.5 µM
[21] = measured here: combination with cisplatin, at 0.5 µM
[22] = measured here: combination with cisplatin, at 5 µM

CC(Oc1cc(-c2cnn(C3CCNCC3)c2)cnc1N)c1c(Cl)ccc(F)c1Cl (centres undefined)
fold change ([1]; stronger effect = lower value, cell number ratio, induced over uninduced): 0.89 (inactive) and 0.888 (inactive) | fold change ([1]; measured here: relative caspase fold change +Dox/-Dox): 0.695 and 1.44 | cell count ([1]; measured here: total cells with miR-34 induction, stronger effect = lower value): 6060 and 1510 | cell count ([1]; measured here: total cells without miR-34 induction): 6810 and 1700 | z-score ([2]; MELAS cybrid survival, CellTiter-Glo 48 h, stronger effect = higher value): -0.618 (inactive) and 0.388 (inactive) | z-score ([2]; Rieske KO mouse fibroblast survival, CellTiter-Glo 72 h): -0.613 and -1.18 | inhibition ([3]; at 0.5 µM, stronger effect = higher value): -14.5% (inactive) | inhibition ([3]; measured here: combination with BGB IC20, at 0.005 µM): -15.8% | inhibition ([3]; measured here: combination with BGB IC40, at 0.005 µM): -3.96% | inhibition [3, 18]: -10.8% | inhibition ([3]; measured here: combination with cisplatin, at 0.5 µM, stronger effect = higher value): -18.2% | inhibition ([3]; measured here: combination with cisplatin, at 5 µM, stronger effect = higher value): -60.7% | inhibition ([4]; BGB combo, at 5 µM): 54.9% | inhibition ([4]; at 0.5 µM): 3.71% (inactive) | inhibition ([4]; cisplatin combo, at 5 µM): 68.7% | inhibition [4, 19]: -2.84% | inhibition [4, 20]: 14.2% | inhibition ([4]; single agent, at 5 µM): 74.1% | inhibition ([5]; BGB IC20 combo, at 0.005 µM): 9.17% | inhibition ([5]; BGB IC40 combo, at 0.005 µM): -17.8% | inhibition ([5]; BGB IC40 combo, at 0.05 µM): 44.6% | inhibition ([5]; at 0.5 µM): -13.1% (inactive) | inhibition ([5]; cisplatin combo, at 0.05 µM): 42.6% | inhibition ([5]; cisplatin combo, at 0.5 µM): -13.5% | inhibition ([5]; cisplatin combo, at 5 µM): -41.4% | inhibition ([5]; measured here: 5 uM single agent, at 5 µM): -10.6% | inhibition ([6]; at 0.5 µM): -9.48% (inactive) | inhibition [6, 18]: 5.36% | inhibition [6, 21]: -34% | inhibition [6, 22]: 26.2% | inhibition ([7]; at 0.5 µM): 2.72% (inactive) | inhibition ([7]; measured here: with BGB IC20, at 0.5 µM): 0.991% | inhibition ([7]; measured here: with BGB IC20, at 5 µM): 44.7% | inhibition ([7]; measured here: with cisplatin IC20, at 0.5 µM): 4.34% | inhibition ([7]; measured here: with cisplatin IC20, at 5 µM): 12.6% | inhibition ([7]; single agent, at 5 µM): 47.7% | inhibition ([8]; at 0.5 µM): -32.5% (inactive) | inhibition ([8]; measured here: combination with BGB at IC20, at 0.5 µM): -20.2% | inhibition ([8]; measured here: combination with cisplatin at IC20, at 0.5 µM): -64.1% | inhibition ([9]; at 0.5 µM): 3.43% (inactive) | inhibition ([9]; measured here: combo with BGB at IC20, at 0.5 µM): -2.99% | inhibition ([9]; measured here: combo with cisplatin at IC20, at 0.5 µM): 13.3% | inhibition ([10]; at 0.5 µM): 11.5% (inactive) | inhibition ([10]; measured here: inhibition with BGB combination, at 0.05 µM): 17.9% | inhibition ([10]; measured here: inhibition with cisplatin combination, at 0.05 µM): 12.8% | inhibition ([11]; at 0.5 µM): -6.87% (inactive) | inhibition [11, 21]: -10.6% | inhibition [11, 22]: 26.8% | inhibition ([12]; at 0.5 µM): 2.15% (inactive) | inhibition ([12]; measured here: BGB combination, at 0.5 µM): 0.074% | inhibition ([12]; measured here: BGB combination, at 5 µM): 18.2% | inhibition ([12]; measured here: cisplatin combination, at 0.5 µM): 3.61% | inhibition ([12]; measured here: cisplatin combination, at 5 µM): 29.4% | inhibition ([13]; BGB combination, concentration series, at 5 µM): 53.7% | inhibition ([13]; at 0.5 µM): 8.71% (inactive) | inhibition ([13]; cisplatin combination, concentration series, at 5 µM): 38.8% | inhibition [14]: -2.23% (inactive) | inhibition ([14]; measured here: combo with BGB IC20): -5.88% | inhibition ([14]; measured here: combo with cisplatin IC20): -4.28% | inhibition ([15]; at 0.5 µM): 5.1% (inactive) | inhibition ([15]; cisplatin combination, at 0.5 µM): -5.89% | inhibition ([15]; cisplatin combination, at 5 µM): 96.5% | inhibition ([15]; measured here: BGB IC40 combination 0.05 uM, at 0.05 µM): -35.9% | inhibition ([15]; single agent, at 5 µM): 55.8% | inhibition ([16]; at 0.5 µM): 16.2% (inactive) | inhibition ([16]; cisplatin combo, at 5 µM): 34.5% | inhibition ([16]; measured here: BGB IC40 combination, at 0.05 µM): 5.63% | inhibition [16, 21]: 33% | inhibition ([16]; single agent, at 5 µM): 51.6% | inhibition ([17]; at 0.5 µM): -10% (inactive) | inhibition [17, 19]: -14.1% | inhibition [17, 20]: -9.79% | inhibition ([17]; single agent, at 0.05 µM): 7.84% | inhibition ([17]; single agent, at 5 µM): 64%
